Screening data deposited in PubChem BioAssay by National Center for Advancing Translational Sciences (NCATS).
FEN1 inh-1: inhibitors of human flap endonuclease 1; Potency, µM (top dose mostly 114 µM), for the others: at the highest dose activity change, negative = inhibition, most hits filed as inhibitors; P39748; AID 588795; Recombinant FEN1 flap cleavage, fluorescence, 15 min; 390,000 tested, 0.35% active; also: % is scaled to controls: 0 for no effect and ±100 for the full control effect; nearly all actives have a fitted effect of over 65% in size
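Read-out was taken twice, immediately and after 15 min, following addition of 50 nM substrate to 10 nM FEN1 that had sat with test compound for 15 min at room temperature. Curves came from a four-parameter Hill model.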
TDP1 inh: TDP1 (human) enzyme inhibition | 350,000 tested, 0.28% active | AID 485290 | Potency, µM (top dose mostly 130 µM), for the others: at the highest dose activity change, negative = inhibition, hits mostly inhibitors | recombinant TDP1, AlphaScreen DNA substrate cleavage | Q9NUW8; also: % is scaled to controls: 0 for no effect and ±100 for the full control effect; nearly all actives have a fitted effect of over 40% in size
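Here, a 5' biotin and 3' phosphotyrosine-FITC DNA oligonucleotide reports Tdp1 activity: intact substrate bridges AlphaScreen beads, while cleavage leaves a 3' phosphate and drops signal. All incubations at room temperature.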
RECQ1 inh: inhibitors of human RECQ1 DNA helicase | P46063 | RECQ1 DNA unwinding, red fluorescence kinetic read | Potency, µM (series often up to 57.3 µM), for the others: top-dose activity, negative = inhibition, usual class: inhibitors | 240,000 tested, 0.54% active | AID 2549;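 also: plate controls were vehicle for no effect and no enzyme for full effect; nearly all actives have a fitted effect of over 30% in size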
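50 nM RECQ1T1 preincubated 15 min with compound in Tris pH 8.0 buffer with MgCl2, DTT, Tween-20 and 2.5 ug/ml poly(dI-dC); started with 200 nM TAMRA/BHQ-2 forked duplex and 2 mM ATP. Unwinding read as fluorescence (525/598 nm), two reads 2 h apart.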
BLM inh: blocks DNA unwinding by human BLM helicase; P54132; recombinant BLM DNA unwinding, fluorescence dequenching; Potency, µM (doses to about 56.1 µM), for the others: top-dose activity change, negative = inhibition, usual class: inhibitors; 350,000 tested, 0.2% active; AID 2528;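 also: plate controls were vehicle for no effect and no enzyme for full effect; nearly all actives have a fitted effect of over 35% in size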
Target sequence (P54132 whole entry, looked up): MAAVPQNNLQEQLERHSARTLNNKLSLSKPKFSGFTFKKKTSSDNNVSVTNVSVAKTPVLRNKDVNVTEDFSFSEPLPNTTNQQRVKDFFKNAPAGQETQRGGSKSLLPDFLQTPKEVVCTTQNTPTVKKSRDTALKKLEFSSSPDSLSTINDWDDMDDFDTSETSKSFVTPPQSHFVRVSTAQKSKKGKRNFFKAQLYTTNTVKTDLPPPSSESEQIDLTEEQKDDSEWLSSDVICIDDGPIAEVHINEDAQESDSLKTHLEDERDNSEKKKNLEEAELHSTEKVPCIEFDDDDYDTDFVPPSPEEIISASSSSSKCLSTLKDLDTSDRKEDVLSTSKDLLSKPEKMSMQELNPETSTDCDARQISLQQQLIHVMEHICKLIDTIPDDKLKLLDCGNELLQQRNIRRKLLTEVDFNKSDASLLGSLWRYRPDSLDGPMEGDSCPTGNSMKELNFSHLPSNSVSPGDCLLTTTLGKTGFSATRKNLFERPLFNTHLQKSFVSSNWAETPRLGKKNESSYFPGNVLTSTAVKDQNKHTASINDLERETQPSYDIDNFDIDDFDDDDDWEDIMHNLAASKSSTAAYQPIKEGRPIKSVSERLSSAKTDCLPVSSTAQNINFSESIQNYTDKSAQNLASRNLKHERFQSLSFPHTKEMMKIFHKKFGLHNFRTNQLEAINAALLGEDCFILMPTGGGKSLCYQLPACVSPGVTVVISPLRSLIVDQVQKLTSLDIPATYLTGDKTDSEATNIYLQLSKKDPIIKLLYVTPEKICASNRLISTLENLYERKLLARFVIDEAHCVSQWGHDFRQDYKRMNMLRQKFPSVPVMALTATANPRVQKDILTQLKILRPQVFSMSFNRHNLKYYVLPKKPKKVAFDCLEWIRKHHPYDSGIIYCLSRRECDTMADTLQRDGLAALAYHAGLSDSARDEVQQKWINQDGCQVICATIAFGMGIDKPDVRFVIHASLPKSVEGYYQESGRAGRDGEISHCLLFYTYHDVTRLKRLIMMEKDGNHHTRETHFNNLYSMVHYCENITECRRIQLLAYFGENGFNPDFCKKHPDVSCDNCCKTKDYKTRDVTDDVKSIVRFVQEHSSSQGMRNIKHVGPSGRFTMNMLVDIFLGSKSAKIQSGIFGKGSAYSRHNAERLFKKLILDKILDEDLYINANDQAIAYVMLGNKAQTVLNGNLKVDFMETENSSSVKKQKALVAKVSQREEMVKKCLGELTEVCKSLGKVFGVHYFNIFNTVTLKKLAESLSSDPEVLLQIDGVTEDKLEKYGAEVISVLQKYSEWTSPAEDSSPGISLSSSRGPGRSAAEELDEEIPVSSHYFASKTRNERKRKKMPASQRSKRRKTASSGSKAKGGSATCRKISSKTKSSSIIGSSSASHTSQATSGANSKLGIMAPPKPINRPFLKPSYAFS
APEX1 inh: APE1 (human) endonuclease inhibition. P27695. recombinant APE1, TAMRA/BHQ-2 abasic DNA cleavage fluorescence. Potency, µM (highest dose often 65.8 µM), for the others: top-dose activity change, negative = inhibition, hits mostly inhibitors. 350,000 tested, 0.35% active. AID 2517;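 also: plate controls were vehicle for no effect and reference inhibitor for full effect; nearly all actives have a fitted effect of over 55% in size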
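Kinetic fluorescence read (525 ex/598 em nm, three reads 60 s apart) of AP-site incision; signal = third minus first read. Enzyme 0.75 nM, dual-labelled THF duplex 50 nM, compound preincubation 15 min RT.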
FEN1 inh-2: FEN1 inhibition, cherry-pick retest | shares compounds with FEN1 inh-1 | FEN1 flap cleavage, TAMRA/BHQ2 fluorogenic DNA substrate | Potency, µM, hits mostly inhibitors | 880 tested, 79% active | AID 720498; also: nearly all actives have a fitted effect of over 60% in size
The depositor's hits bear a star; i = inactive; ? = inconclusive; . = no result shown; [ ] = remark or other dose. Shown are actives, neighbours in structure and some others; about 0.92% of the full set was active somewhere. Calls follow the shape of the dose curve; as a rule, active = well fitted curve in the direction sought with a large enough effect; inconclusive = small, poorly fitted or top-dose-only effect, or another doubt; inactive = no such curve, though single readings can be large; an effect the other way counts as inactive or inconclusive. Potency is read from the fitted curve at half-maximal effect.

SMILES | FEN1 inh-1 | TDP1 inh | RECQ1 inh | BLM inh | APEX1 inh | FEN1 inh-2
O=C(O)CCN1C(=O)/C(=C/c2cn(-c3ccccc3)nc2-c2cccs2)SC1=S | ? | -2.8% | 9.1% | -5.8% | -2.3% | .
COc1ccccc1CN1CCCC2(CCN(C(=O)c3ccncc3)CC2)C1 | . | . | -5.7% | 1.0% | 1.1% | .
O=P1(O)Oc2c(c(-c3ccccc3)cc3ccc4ccccc4c23)-c2c(-c3ccccc3)cc3ccc4ccccc4c3c2O1 | . | 11.2% | i | -0.7% | -2.4% | .
COc1ccc(S(=O)(=O)N2CCN(c3ccccc3OC)CC2)cc1-c1noc(C)n1 | 15.2% | 11.4% | . | 0.4% | . | .
O=c1c2ccccc2nc(N/N=C/c2ccc(O)cc2)n1O | 25.1µM* | -9.5% | -8.1% | -4.2% | 8.1% | 30.1*
Cc1cc(C)n2nc(C(=O)N/N=C/c3c4ccccc4cc4ccccc34)nc2n1 | 44.7µM* | . | -12.8% | ? | -3.0% | ?
CCN1CCCC1CNC(=O)c1cc2c(-c3ccc(Cl)cc3)nn(C)c2s1 (configuration not stated) | 50.1µM* | 3.9% | 9.6% | 183.8% | -9.8% | 42.6*
O=c1c(=O)n(O)c2ccccc2n1O | 0.794µM* | -3.0% | i | -7.2% | -2.0% | 1.35*
CN1CCN(c2cccc(Nc3nn4c(=O)c5ccccc5nc4s3)c2)CC1 | . | . | . | . | . | 42.6*
COc1ccc(Cn2c(-c3ccco3)nc3c(c(=O)c4ccccc4n3C)c2=O)cc1 | 22.4µM* | -3.9% | -1.2% | -1.4% | -5.8% | 30.1*
COc1ccc2c(/C=C/c3cc[n+](C)cc3)c[nH]c2c1 | -25.3% | . | . | 0.0% | -13.0% | .
Cc1ccc(NC(=O)CSc2nc(-c3ccco3)nc3cc(=O)[nH]n23)cc1 | -14.0% | 0.0% | . | -7.4% | . | .
COc1ccc2c(c1)c(=O)oc1cc(OCC(=O)N3CCCC(C)C3)ccc12 (configuration not stated) | 1.5% | . | i | -7.3% | ? | .
Cc1ccc(/C=C/c2nc3sc(C(=O)O)c(C)c3c(=O)[nH]2)cc1[N+](=O)[O-] | 1.6% | 11.2µM* | . | -9.4% | 8.44µM* | 75.7*
NS(=O)(=O)c1ccc(NC(=O)CN2CCN(c3ccc(F)cc3)CC2)cc1 | -3.1% | -1.2% | . | -1.3% | . | .
CCCNC(=O)c1ccc2c(=O)c(O)c(-c3cccc(Br)c3)[nH]c2c1 | 31.6µM* | 9.5% | 11.3% | -18.4% | -8.3% | 37.9*
Cc1c(CCC(=O)O)c(=O)oc2c(C)c3occ(-c4ccc(Br)cc4)c3cc12 | -18.7% | . | . | -25.2% | ? | ?
COc1ccc(/C=C2\C(=O)NC(=S)N2C(=O)c2ccc(C)cc2)cc1 | ? | ? | 17.0% | 25.1µM* | -2.0% | 75.7*
NC(N)=Nc1nc(-c2ccccc2)c2cc(F)ccc2n1 | 79.4µM* | 9.3% | 25.1% | 106.3% | 2.9% | 53.6*
O=C(CCN1C(=O)/C(=C\c2cccs2)SC1=S)Nc1ccc(C(=O)O)cc1 | ? | 2.6% | . | -0.2% | 18.0% | 67.5*
CCOc1cc2c(C#N)c(N3CCNCC3)nc(N)c2c(N)n1 | ? | -5.9% | -3.4% | -3.1% | 5.6% | .
c1ccsc1 | . | 5.9% | 14.0% | . | 2.4% | .
COc1cc(/C=C2\SC(=S)N(C(Cc3ccccc3)C(=O)O)C2=O)ccc1O (configuration not stated) | ? | 2.7% | 25.1µM* | -20.2% | ? | ?
Cc1ccccc1CN1CCc2nc(N3CCN(c4ncccn4)CC3)ncc2C1 | ? | 6.2% | . | 0.9% | . | 67.5*
NN1C(=O)/C(=C2/Sc3ccccc3N2CCCS(=O)(=O)O)SC1=S | 35.5µM* | . | . | -10.4% | -31.8% | ?
SMILES | FEN1 inh-1 | TDP1 inh | RECQ1 inh | BLM inh | APEX1 inh | FEN1 inh-2
Cc1cccc(OCCn2c(SCC(=O)O)nc3ccccc32)c1 | 16.2% | 1.9% | . | 0.9% | . | .
Cc1ccc(-c2nc3cccc(C)n3c2Nc2ccc(F)cc2)o1 | 3.6% | 7.7% | . | . | . | .
CCN(C(=O)CSc1nc2ccccc2n1Cc1cc(C)ccc1C)c1ccccc1 | ? | 1.2% | . | -5.3% | . | .
O=C(O)c1cc(N2N=C(C(F)(F)F)/C(=C/C=C/c3ccco3)C2=O)ccc1Cl | 3.16µM* | -3.0% | 17.4% | ? | 0.8% | 3.79*
C=CC1=C2C=C(C3CC3)N(CCCCO)C=C2C(=O)C(C)(OC(=O)c2ccco2)C1=O (configuration not stated) | . | -2.6%[12.3 µM] | 1.5%[11.5 µM] | -21.9%[12.4 µM] | 0.2%[12.4 µM] | .
CC(OC(=O)c1ccc([N+](=O)[O-])s1)C(=O)NC1CCCCC1C (configuration not stated) | -19.6% | -0.1% | . | . | 2.0% | 12*
CC(C)(C)c1ccc(C(=O)Nc2nc3nc(-c4ccccc4)cc(=O)n3[nH]2)cc1 | 1.6% | -7.0% | . | -4.5% | . | .
CN1/C(=C\C=C2/C(=O)Oc3ccccc3C2=O)C(C)(C)c2ccccc21 | 35.5µM* | 2.7% | -7.4% | . | -4.5% | 19*
O=Cc1ccc(O)cc1O | 3.1% | . | . | 0.0% | 21.9% | .
C[C@@H]1C(=O)O[C@@H]1[C@@H](C)CO[Si](c1ccccc1)(c1ccccc1)C(C)(C)C | -7.4% | -4.4% | i | -5.1% | 4.0% | .
Nc1ccc(Cn2ccc3c4c(N)nc(N)nc4ccc32)cc1 | 25.1µM* | . | . | . | . | 42.6*
CC(OC(=O)/C(C#N)=C/c1ccc(N(C)C)cc1)C(=O)N(C)c1ccccc1 (configuration not stated) | 50.1µM* | -4.9% | . | . | 23.8µM* | 37.9*
CC[C@@H](c1ccccc1)n1c(=O)n2n(c1=O)[C@H]1[C@H](O)[C@H]3O[C@@H]3/C(=N/OCC(C)C)[C@@H]1CC2 | . | 1.6%[21 µM] | -1.5%[11.5 µM] | -0.4%[12.4 µM] | 12.8%[12.4 µM] | .
COc1ccc(OC)c(Nc2nc(NCCO)c3ccccc3n2)c1 | ? | . | . | -27.2% | -21.3% | ?
COc1ccc2c(c1)cc(C(=O)N/N=C/c1c(O)c(C(=O)O)cc3ccccc13)n2C | ? | . | . | ? | -36.5% | 84.9*
Cc1nc2[nH]c(=S)[nH]c(=O)c2nc1C | 0.0% | . | . | . | . | .
O=C1CC(=O)NC(SCC(=O)Nc2ccccc2[N+](=O)[O-])=N1 | ? | . | . | -17.0% | -41.9% | ?
c1ccc2c(c1)c1c(c3ccccc32)CN2CCCC2C1 (configuration not stated) | 17.8µM* | . | . | . | . | 37.9*
CCNc1ncc2nc(-c3ccc(F)cc3)c(=O)n(Cc3ccc(F)cc3)c2n1 | . | . | i | 2.6% | ? | .
CSc1nc2[nH]c(=O)n(O)c(=O)c2n1Cc1ccccc1 | -104.8% | . | . | . | . | 0.0213*
O=C(NN=C1CCCC1)c1cccc(O)c1 | 18.3% | 1.9%[56.1 µM] | . | -3.5% | 22.0% | .
